Compounds with a hit are over-represented: about 6.5% of the library has one in this group of screens.
Autofluor 339 = intrinsic fluorescence of library compounds, ex339/em460 – biochemical, MLSMR library, data from DPM-DC assay, artefact control, profiling panel. compound autofluorescence, ex339/em460 nm, NADH buffer; hits give high values; 1 = no-compound wells, NADH background. fluorescence fold increase at 10 µM. 65,000 tested, 5.5% active;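 active = at 10 µM, mean starting fluorescence two-fold or more over control wells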;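 note: signal is the first read of a kinetic run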
PMK inhibit = S. pneumoniae PMK inhibitors, primary screen, biochemical, mevalonate pathway, pilot trial included | inhibition, % at 10 µM | purified PMK, PK/LDH-coupled NADH absorbance 340 nm | phosphomevalonate kinase (Streptococcus pneumoniae D39) | 65,000 tested, 0.49% active;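 active = top-ranked compounds by inhibition in the single 10 µM screen, taking a fixed number of the strongest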
NADH coupling = inhibitors of PK/LDH coupling enzymes, profiling panel, artefact control, biochemical, MLSMR library; 65,000 tested, 0.02% active; coupled PK/LDH NADH assays, four targets; AID 774, 2007; IC50, µM (series often up to 10 µM);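 active = single-dose screening hits from any of four coupled enzyme assays that gave an IC50 when retested across doses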;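 note: the DPM-DC format reads NADH fluorescence rather than 340 nm absorbance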
DPM-DC inhibit = S. pneumoniae DPM-DC inhibitors, primary screen, biochemical, PK/LDH-coupled NADH fluorescence; diphosphomevalonate decarboxylase (Streptococcus pneumoniae D39); purified DPM-DC; calls only at 10 µM; 65,000 tested, 0.49% active;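 active = the 320 compounds with the highest percent inhibition in the single-dose primary screen, excluding strongly autofluorescent ones, cut at about 32% in these data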;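 note: kinetic rate of NADH fluorescence loss reporting ADP formed by the decarboxylase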
A340 absorber = compound light absorbance at 340 nm, profiling panel, artefact control, biochemical, MLSMR library, data from PS, PMK, MK assays. compound absorbance at 340 nm, fold over control. fold change at 10 µM. 65,000 tested, under 10 active. AID 708, 2007;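 active = at 10 µM dose, initial 340 nm absorbance at least 2 fold that of control wells; inactive = change under 2 fold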;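 note: initial absorbance extrapolated from kinetic A340 decline of NADH oxidation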
MK inhibit = S. pneumoniae MK inhibitors, primary screen, biochemical, PK/LDH-coupled NADH absorbance | purified MK, PK/LDH-coupled NADH absorbance 340 nm | inhibition, % at 10 µM | 65,000 tested, 0.48% active | AID 555, 2006;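 active = ranked among the strongest by inhibition in the single 10 µM screen, a fixed top-ranked set picked for dose follow-up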
Of the large screens only hits and unclear results are named; the others gave an inactive call; [ ] = remark or other dose.

Cc1c(C(=O)NCc2ccc3c(c2)OCO3)sc2nc(-c3ccccc3)cn12	DPM-DC inhibit active
Cn1cccc1Cc1nnc(SCC(=O)NCc2ccc(F)cc2)n1-c1ccc(F)cc1	MK inhibit active
CCOC(=O)c1cc2c(=O)n3cccc(C)c3nc2n(CCOC)c1=NC(=O)c1ccncc1	Autofluor 339 2
COC(=O)COc1ccc(S(=O)(=O)NCc2cccnc2)cc1C	none
Fc1ccc2[nH]c3c(N4CCN(c5ccccc5)CC4)ncnc3c2c1	none
CCOC(=O)Nc1cc2c(C)cc(=O)oc2cc1C	Autofluor 339 3.6
Cc1ccc2nc(-c3ccc4c(c3)OCCO4)cc(C(=O)O)c2c1	none
CCc1ccc2[nH]c(=O)c(CN(CCCN3CCOCC3)C(=O)Nc3cccc(Cl)c3)cc2c1	none
O=C(O)c1ccccc1NCN1C(=O)C2CC=C(Cl)CC2C1=O (stereo unspecified)	Autofluor 339 2.6
N=c1c(C(=O)NCc2ccc(F)cc2)cc2c(=O)n3ccccc3nc2n1Cc1ccco1	Autofluor 339 2.7
COc1cc(OC)c(C2CC(=O)N3CN(c4ccc(C)cc4)CSC3=C2C#N)cc1OC (stereo unspecified)	MK inhibit 41.0
COC(=O)c1ccc(=O)n(Cc2ccc3c(c2)OCO3)c1	none
[O-][n+]1c2ccc3nonc3c2nn1-c1ccccc1Cl	none
COc1ccccc1N1CCN(C/C=C/c2ccc(N(C)C)cc2)CC1	none
Nn1c(CSc2nc3ccccc3o2)nnc1CSc1nc2ccccc2o1	none
COc1ccc(-c2cc(C(=O)OCC(=O)N3CCCC3)c3ccccc3n2)cc1	Autofluor 339 2.9
Cc1cccn2c(=O)c3cc(C#N)c(=NC(=O)c4ccncc4)n(CCCOC(C)C)c3nc12	Autofluor 339 3.6 (not shown: DPM-DC inhibit)
CC(C)CCOc1ccc(Cl)cc1CN1CCOCC1	none
Brc1ccccc1-c1nnc(CSc2nnc3sc4ccccc4n23)o1	none
COc1cccc2cc(C(=O)C3=C(O)C(=O)N(CCCN4CCOCC4)C3c3ccncc3)oc12 (stereo unspecified)	none
Cc1ccc(C)c(C(=O)CC2(O)C(=O)N(C)c3ccccc32)c1 (stereo unspecified)	none
CCOC(=O)CNc1c(-c2ccc(O)cc2)nc2ccc(Cl)cn12	none
O=C(O)CCc1nn2c3ccccc3nc2n(CCN2CCCCC2)c1=O	Autofluor 339 4.4 (not shown: DPM-DC inhibit)
COc1cccc(OC)c1OCC(O)CN1CCN(c2ccccc2)CC1 (stereo unspecified)	PMK inhibit 28
CC(=O)Nc1nc(CC(C)C)cc(-c2ccco2)c1C#N	Autofluor 339 2.3 (not shown: DPM-DC inhibit)
COc1ccc(-c2cc(C(F)(F)F)n3nc(C(=O)N4CCCCC4)cc3n2)cc1	Autofluor 339 2.3 (not shown: DPM-DC inhibit)
Cc1cccc(NC(=O)C2CCCN(C(=O)Nc3ccccc3)C2)c1C (stereo unspecified)	none
CCCc1nc2ccccc2c(=O)n1/N=C/c1c(C)[nH]n(-c2ccc(C)cc2)c1=O	none
Cc1c(/C=N/n2cnnc2)c2ccccc2n1CCOc1ccc(Cl)cc1	none
CCOC(=O)C(C)Sc1ccc2nnc(-c3ccc(F)cc3)n2n1 (stereo unspecified)	Autofluor 339 2.1
O=C(NC1CCCCC1)c1cc2nc(-c3ccco3)cc(C(F)(F)F)n2n1	Autofluor 339 2.9 (not shown: DPM-DC inhibit)
COc1cc(OC)c(-c2nn3c(-c4ccncc4)nnc3s2)cc1OC	none
CN1CCN(c2c(F)cc3c(=O)c(C(=O)O)cn4c3c2SCC4)CC1	Autofluor 339 3.8 (not shown: DPM-DC inhibit)
COc1cccc(CNc2nc3nc(C)cc(C)n3n2)c1	Autofluor 339 2.64
CCN(CC)C(=O)C1CCCN(C/C=C/c2ccccc2)C1 (stereo unspecified)	MK inhibit 47.0
O=C(NC1CCCCC1)c1cc(-c2ccco2)on1	none
COc1ccc(-n2nc(C(=O)NCc3ccco3)c3c4ccccc4n(C)c3c2=O)cc1Cl	Autofluor 339 3.6, DPM-DC inhibit active
O=C(Nc1nnc(-c2ccccc2)o1)c1nc2ccccc2s1	Autofluor 339 2.19 (not shown: DPM-DC inhibit)
Cc1ccn2cc(-c3ccc(S(=O)(=O)N4CCOCC4)cc3)nc2c1	Autofluor 339 2.2 (not shown: DPM-DC inhibit)
CN(C(=O)c1cccc(C#N)c1)c1nnc(-c2ccncc2)s1	Autofluor 339 2.44
Cc1cc(Cn2ccnc2)c(C)cc1Cn1ccnc1	none
COc1ccccc1-n1c(=O)[nH]c2c(C(N)=O)nc(C3CCCCC3)nc21	none
CCOC(=O)c1ccc(NC(=O)CN2C(=O)CSC2=O)cc1	none
CCOc1c(C)cc(-c2ncccc2O)cc1C	Autofluor 339 3.79
COC(=O)c1[nH]c2ccc(Cl)cc2c1NC(=O)CN1CCc2cc(OC)c(OC)cc2C1	none
COC(=O)c1[nH]c2cc(OC)ccc2c1NC(=O)CCN1CCCCC1	none
CC1=C(C(=O)N2CCOCC2)C(c2ccsc2)C2=C(CCCC2=O)N1 (stereo unspecified)	Autofluor 339 2.9 (not shown: DPM-DC inhibit)
O=c1[nH]c2cc3c(cc2cc1CN(Cc1nnnn1CC1CCCO1)C1CCCC1)OCO3 (stereo unspecified)	Autofluor 339 2.48
COCCN(CCOC)C(=O)c1cc2c(=O)n3ccccc3nc2s1	Autofluor 339 4.9 (not shown: DPM-DC inhibit)
CCC(=O)Nc1cccc(NC(=O)CSc2nnnn2Cc2ccccc2)c1	DPM-DC inhibit active
CCOC(=O)Nc1nnc(-c2cccc(OC)c2)s1	Autofluor 339 3.8 (not shown: DPM-DC inhibit)
Cc1[nH]c2ccccc2c1-c1nc2ccccc2[nH]1	none
CCOC(=O)N1CCN(S(=O)(=O)c2ccc(F)cc2)CC1	none
CCOC(=O)c1[nH]c2cc(OC)c(OC)cc2c1NC(=O)CN(C)C1CCCCC1	Autofluor 339 3.66 (not shown: DPM-DC inhibit)
Cc1cc(C(=O)NCCCn2ccnc2)sc1-c1ccccc1	none
CCN(CC)CCOC(=O)c1c(C)n(C)c2ccc(OC)cc12	none
Fc1ccc2c(c1)[C@H]1OCC[C@H]1[C@@H](c1ccco1)N2	Autofluor 339 2.7
CCOC(=O)COc1ccc2c(c1)c(C(=O)OCC)c(C)n2CC	none
Cc1nc(-c2cnn(-c3ccccc3)c2)c2cc(C)oc2n1	Autofluor 339 2.7, DPM-DC inhibit active[fluoresces]
CC(C)Cn1cc(C(=O)N2CCOCC2)c2c3ccccc3n(C)c2c1=O	Autofluor 339 2.6
Cc1ccc2nc(-c3ccc(NC(=O)CN4CCN(C(=O)c5ccco5)CC4)cc3)sc2c1	Autofluor 339 2.2 (not shown: DPM-DC inhibit)
O=C(CSc1ncnc2c1cnn2-c1ccccc1)Nc1ccc2c(c1)OCO2	DPM-DC inhibit active
COc1ccc(NC(=O)N(CCCN(C)C)Cc2cc3cc(OC)ccc3[nH]c2=O)cc1	none
CCOC(=O)c1sc2nc(C)cc(C)c2c1N	Autofluor 339 2.4 (not shown: DPM-DC inhibit)
CCOC(=O)C1CCCN(C(=O)COC(=O)C2=COCCO2)C1 (stereo unspecified)	none
Cc1cc(NC(=O)COC(=O)CCC(=O)c2ccc(F)cc2)no1	none

Screens (PubChem BioAssay)
